Where “and” joins values, the source holds several entries; their conditions need not be identical. Equal values may be shown once. Inconclusive results are not listed. Calls of active or inactive are those of the source. Unless noted, calls come from the whole dose curve.
Experiments:
[1] = target: Bile acid receptor (Homo sapiens) (UniProt Q96RI1); test: qHTS assay for small molecule agonists of farnesoid X receptor signaling (AID 588527); conditions: HEK293T FXR-UAS-bla, beta-lactamase ratio, 16 h; activation: stronger effect = higher value;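 note: series mostly up to about 77 µM; 0% = vehicle basal and 100% = reference agonist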
Sequence of Bile acid receptor (Homo sapiens) (Q96RI1 whole entry, looked up): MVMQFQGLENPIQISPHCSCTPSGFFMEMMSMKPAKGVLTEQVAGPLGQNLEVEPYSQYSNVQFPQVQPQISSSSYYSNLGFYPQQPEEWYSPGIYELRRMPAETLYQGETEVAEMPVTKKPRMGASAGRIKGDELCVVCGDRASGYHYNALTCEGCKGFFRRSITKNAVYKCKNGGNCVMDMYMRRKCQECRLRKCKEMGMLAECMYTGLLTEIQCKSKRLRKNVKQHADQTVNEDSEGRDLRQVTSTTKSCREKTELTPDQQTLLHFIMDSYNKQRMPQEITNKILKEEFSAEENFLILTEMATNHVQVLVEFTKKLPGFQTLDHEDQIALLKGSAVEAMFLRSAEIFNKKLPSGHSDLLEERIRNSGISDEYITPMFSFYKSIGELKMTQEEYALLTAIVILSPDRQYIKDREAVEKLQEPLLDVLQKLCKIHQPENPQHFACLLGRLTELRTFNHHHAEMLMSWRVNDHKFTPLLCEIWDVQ
How it was run: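 Read-out: beta-lactamase reporter fluorescence with CCF4 substrate in GeneBLAzer FXR-UAS-bla HEK293T cells, after 16 h compound exposure at 37 C. Response scaled between DMSO basal (0%) and chenodeoxycholic acid at 100 uM (100%).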

[2] = target: Peroxisome proliferator-activated receptor delta (Homo sapiens) (UniProt Q03181); test: qHTS assay for small molecule agonists of peroxisome proliferator-activated receptor delta signaling (AID 588534);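 note: 0% = DMSO basal wells and 100% = positive control agonist at 10 µM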
Sequence of Peroxisome proliferator-activated receptor delta (Homo sapiens) (Q03181 whole entry, looked up): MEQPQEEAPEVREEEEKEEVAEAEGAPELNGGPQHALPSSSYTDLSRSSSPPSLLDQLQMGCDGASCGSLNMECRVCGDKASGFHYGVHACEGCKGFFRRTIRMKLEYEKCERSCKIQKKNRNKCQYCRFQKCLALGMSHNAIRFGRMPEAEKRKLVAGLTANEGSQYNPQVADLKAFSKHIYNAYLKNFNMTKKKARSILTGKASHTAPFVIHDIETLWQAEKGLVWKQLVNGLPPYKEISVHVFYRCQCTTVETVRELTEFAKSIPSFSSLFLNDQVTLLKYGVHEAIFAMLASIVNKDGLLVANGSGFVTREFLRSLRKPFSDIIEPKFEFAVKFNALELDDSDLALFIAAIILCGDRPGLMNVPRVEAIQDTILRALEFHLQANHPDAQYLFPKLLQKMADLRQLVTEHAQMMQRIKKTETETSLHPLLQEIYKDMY
How it was run: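 Agonist-mode beta-lactamase reporter readout (CCF4 dye, 2 h at RT) after 18 h at 37 °C exposure to a titration; Hill-equation fitting gave EC50 and maximal response.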

[3] = target: Glucocorticoid receptor (Homo sapiens) (UniProt P04150); test: qHTS assay for small molecule agonists of glucocorticoid receptor signaling (AID 588532; active = well fitted curve in the direction sought with a large enough effect in the signal ratio, with a control signal flat; the % refers to the signal ratio;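 note: 100% = dexamethasone at 0.1 µM and 0% = DMSO only wells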); conditions: HeLa MMTV-bla, beta-lactamase ratio, agonist, 18 h; activation: stronger effect = higher value, percent of dexamethasone control, DMSO zero
Sequence of Glucocorticoid receptor (Homo sapiens) (P04150 whole entry, looked up): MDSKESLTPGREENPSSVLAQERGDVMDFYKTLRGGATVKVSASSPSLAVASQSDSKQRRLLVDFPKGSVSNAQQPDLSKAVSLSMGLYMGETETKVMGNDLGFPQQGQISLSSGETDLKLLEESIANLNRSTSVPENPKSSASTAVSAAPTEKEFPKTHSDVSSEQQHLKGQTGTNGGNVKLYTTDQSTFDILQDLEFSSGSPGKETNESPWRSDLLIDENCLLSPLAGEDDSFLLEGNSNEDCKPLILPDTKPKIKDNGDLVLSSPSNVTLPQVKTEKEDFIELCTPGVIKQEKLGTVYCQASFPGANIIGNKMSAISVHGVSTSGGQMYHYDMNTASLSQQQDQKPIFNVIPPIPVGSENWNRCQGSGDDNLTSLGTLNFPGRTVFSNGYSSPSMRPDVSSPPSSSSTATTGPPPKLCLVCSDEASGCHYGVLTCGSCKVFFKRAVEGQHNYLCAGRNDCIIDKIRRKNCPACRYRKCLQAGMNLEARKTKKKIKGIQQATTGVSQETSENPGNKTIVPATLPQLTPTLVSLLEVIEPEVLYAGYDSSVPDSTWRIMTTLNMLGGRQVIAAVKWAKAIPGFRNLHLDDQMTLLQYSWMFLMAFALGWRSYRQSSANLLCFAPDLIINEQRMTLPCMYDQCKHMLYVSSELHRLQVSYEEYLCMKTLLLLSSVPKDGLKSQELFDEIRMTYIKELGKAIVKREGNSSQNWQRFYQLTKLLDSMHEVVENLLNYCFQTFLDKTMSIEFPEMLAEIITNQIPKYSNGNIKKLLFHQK
How it was run: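 Stimulation of a glucocorticoid response element-driven beta-lactamase gene was measured in HeLa cells. Responses were scaled between DMSO basal and 0.1 uM dexamethasone, then fitted for half-maximal stimulation.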

[4] = target: Thyroid hormone receptor beta (Homo sapiens) (UniProt P10828); test: qHTS assay for small molecule antagonists of thyroid hormone receptor beta signaling (AID 588547; active = well fitted inhibition curve with a large enough effect in the signal ratio, with a control signal flat, not every such curve was filed as active; the % refers to the signal ratio;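 note: cells stimulated with 0.4 nM T3 agonist during compound exposure; series mostly up to about 77 µM; % is set by controls: 0 for no effect and ±100 for the full control effect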); conditions: TR-UAS-bla HEK293, beta-lactamase ratio, antagonist mode, 18 h
Sequence of Thyroid hormone receptor beta (Homo sapiens) (P10828 whole entry, looked up): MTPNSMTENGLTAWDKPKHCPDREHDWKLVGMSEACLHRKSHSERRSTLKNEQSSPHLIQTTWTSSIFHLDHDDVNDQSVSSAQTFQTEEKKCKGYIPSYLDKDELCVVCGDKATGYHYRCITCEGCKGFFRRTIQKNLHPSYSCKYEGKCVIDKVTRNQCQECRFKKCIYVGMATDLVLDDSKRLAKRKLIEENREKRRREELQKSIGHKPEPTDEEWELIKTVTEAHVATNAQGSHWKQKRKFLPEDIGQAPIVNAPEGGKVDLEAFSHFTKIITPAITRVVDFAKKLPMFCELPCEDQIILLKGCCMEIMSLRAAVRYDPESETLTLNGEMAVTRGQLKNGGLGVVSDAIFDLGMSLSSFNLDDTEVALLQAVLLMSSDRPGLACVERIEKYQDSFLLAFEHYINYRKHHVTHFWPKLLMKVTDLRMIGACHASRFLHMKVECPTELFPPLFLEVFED
How it was run: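 TR-UAS-bla GripTite HEK293 cells in 2% charcoal/dextran FBS medium were preincubated 4 h at 37 C, given compound (0.59 nM to 92 uM) plus 0.4 nM T3 (final) for 18 h, then CCF4 for 2 h at RT; Hill fit gave IC50.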

[5] = qHTS assay for small molecule agonists of the antioxidant response element (ARE) signaling pathway (AID 651741; active = well fitted activation curve with a large enough effect in the signal ratio; the % refers to the signal ratio; note: potency is the fitted concentration of half-maximal effect)
How it was run: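 Reporter: beta-lactamase under ARE, stably in HepG2. Exposure: 16 h, 37 C, compounds delivered in DMSO by pin tool after 5 h cell preincubation. Readout: FRET substrate fluorescence after 2 h at RT.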

[6] = qHTS assay for small molecule activators of the p53 signaling pathway (AID 651743; active = well fitted activation curve with a large enough effect in the signal ratio, not every such curve was filed as active; the % refers to the signal ratio; note: series mostly up to about 92 µM; % of control where 0% means no effect); conditions: HCT-116 p53RE-bla, beta-lactamase FRET ratio, 16 h; activation: stronger effect = higher value
How it was run: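 Agonist-mode quantitative HTS in HCT-116 cells carrying a p53-response-element beta-lactamase reporter; 16 h compound treatment at 37 C, then FRET substrate loading for 2 h at room temperature and fluorescence read.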

[7] = qHTS assay for small molecule activators of the nuclear factor-kappa B (NF-kB) signaling pathway (AID 651749; active = well fitted activation curve with a large enough effect in the signal ratio; the % refers to the signal ratio; note: series mostly up to about 77 µM; % of control where 0% means no effect); conditions: NF-kB-bla ME-180 cells, beta-lactamase FRET ratio, 16 h; activation: stronger effect = higher value
How it was run: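 Human ME-180 cervical cells with an NF-kB-bla construct; compounds added via 23 nL pin transfer, DMSO as vehicle; incubation 16 hr. Reporter activity measured by FRET disruption.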

[8] = qHTS assay for environmental chemicals that activate the Aryl hydrocarbon Receptor (AhR) signaling pathway (AID 651777; active = well fitted curve in the direction sought with a large enough effect; an effect the other way counts as inactive or inconclusive; note: % of control where 0% means no effect; nearly all actives have a fitted effect of over 15% in size); conditions: 1A2-DRE human hepatoma cells, luciferase, 24 h; activation: stronger effect = higher value
How it was run: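 Induction of CYP1A2 transcription through AhR is detected by luciferase in 1A2-DRE hepatoma cells. Compounds or DMSO act for 24 hr at 37 C before a 30 min One-Glo step at room temperature.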

[9] = target: Peroxisome proliferator-activated receptor alpha (Homo sapiens) (UniProt Q07869); test: qHTS assay for small molecule agonists of the peroxisome proliferator-activated receptor alpha (PPARalpha) signaling pathway (AID 651778; active = well fitted curve in the direction sought with a large enough effect; an effect the other way counts as inactive or inconclusive; note: % of control where 0% means no effect); conditions: PathHunter PPARalpha complementation, chemiluminescence, 6 h; max response: stronger effect = higher value
Sequence of Peroxisome proliferator-activated receptor alpha (Homo sapiens) (Q07869 whole entry, looked up): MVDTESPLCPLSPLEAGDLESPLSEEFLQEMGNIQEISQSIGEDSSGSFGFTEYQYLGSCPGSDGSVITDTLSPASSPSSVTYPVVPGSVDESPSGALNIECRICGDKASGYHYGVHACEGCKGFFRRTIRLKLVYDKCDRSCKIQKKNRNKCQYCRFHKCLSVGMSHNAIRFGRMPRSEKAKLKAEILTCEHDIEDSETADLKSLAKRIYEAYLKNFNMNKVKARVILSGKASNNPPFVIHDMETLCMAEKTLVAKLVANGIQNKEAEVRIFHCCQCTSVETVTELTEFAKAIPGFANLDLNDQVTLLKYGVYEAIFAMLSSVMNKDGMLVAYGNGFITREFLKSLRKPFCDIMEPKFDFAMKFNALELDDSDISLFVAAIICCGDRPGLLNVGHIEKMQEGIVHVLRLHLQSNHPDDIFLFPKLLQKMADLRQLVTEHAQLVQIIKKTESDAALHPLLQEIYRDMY
How it was run: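 Cells plated at 2,000/well and held overnight at 37 C, 5% CO2, then compound added by pin tool for 6 hr; after PathHunter detection reagent and 60 min at room temperature, chemiluminescence from enzyme complementation was read.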

[10] = qHTS assay for small molecule agonists of the antioxidant response element (ARE) signaling pathway measured by Nrf2-dependant transcriptional activity (AID 720636; active = well fitted curve in the direction sought with a large enough effect in the repeat runs; an effect the other way counts as inactive or inconclusive;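 note: HepG2 cells with an ARE-driven luciferase reporter; % of control where 0% means no effect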)
How it was run: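 We exposed ARE-luc HepG2 cells, seeded in assay medium with 1% dialyzed FBS and allowed 6 hr to adhere, to test compounds overnight (16 hr, 37 C) before measuring luciferase with ONE-Glo.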

[11] = qHTS assay for small molecule agonists of the antioxidant response element (ARE) signaling pathway measured by Nrf2-dependant transcriptional activity - cell viability counter screen (AID 720653; active = well fitted curve in the direction sought with a large enough effect in the repeat runs; an effect the other way counts as inactive or inconclusive; note: % is set by controls: 0 for no effect and ±100 for the full control effect); conditions: ARE-bla HepG2 viability, CellTiter-Glo ATP luminescence, 16 h; max response: stronger effect = lower value
How it was run: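 ARE-bla HepG2 cells (2,000/well) rested 5 hrs at 37C/5% CO2, then exposed to compounds in DMSO for 16 hrs. Viability was read in the same wells as intracellular ATP by luminescence, 30 min at room temperature after reagent addition.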

[12] = qHTS assay for cell viability of HEK293 cells (AID 743288; active = well fitted curve in the direction sought with a large enough effect; an effect the other way counts as inactive or inconclusive; note: nearly all actives have a fitted effect of over 50% in size; note: potency is the fitted concentration of half-maximal effect); conditions: ATP luminescence (CellTiter-Glo), 18 h; max response: stronger effect = lower value
How it was run: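 After 18 h compound exposure at 37 C, parental HEK293 cells (2,000/well) are lysed with CellTiter-Glo and luminescence is read following 30 min at room temperature.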

[13] = qHTS assay for cell viability of the p53RE-bla HCT-116 cell line (AID 743292; active = well fitted curve in the direction sought with a large enough effect; an effect the other way counts as inactive or inconclusive; note: % is set by controls: 0 for no effect and ±100 for the full control effect; nearly all actives have a fitted effect of over 55% in size)
How it was run: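 In this qHTS counter-screen, metabolically competent p53RE-bla HCT-116 cells were counted via their ATP content. Compounds were applied for 16 h at 37 C and luciferase-coupled luminescence was measured.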

[14] = target: Nuclear receptor subfamily 1 group I member 2 (Rattus norvegicus) (UniProt Q9R1A7); test: qHTS assay for small molecule activators of the rat pregnane X receptor (rPXR) signaling pathway (AID 651751; call rule not given here; note: 0% is about no effect); conditions: rPXR reporter cells, luciferase (One-Glo), 24 h
Sequence of Nuclear receptor subfamily 1 group I member 2 (Rattus norvegicus) (Q9R1A7 whole entry, looked up): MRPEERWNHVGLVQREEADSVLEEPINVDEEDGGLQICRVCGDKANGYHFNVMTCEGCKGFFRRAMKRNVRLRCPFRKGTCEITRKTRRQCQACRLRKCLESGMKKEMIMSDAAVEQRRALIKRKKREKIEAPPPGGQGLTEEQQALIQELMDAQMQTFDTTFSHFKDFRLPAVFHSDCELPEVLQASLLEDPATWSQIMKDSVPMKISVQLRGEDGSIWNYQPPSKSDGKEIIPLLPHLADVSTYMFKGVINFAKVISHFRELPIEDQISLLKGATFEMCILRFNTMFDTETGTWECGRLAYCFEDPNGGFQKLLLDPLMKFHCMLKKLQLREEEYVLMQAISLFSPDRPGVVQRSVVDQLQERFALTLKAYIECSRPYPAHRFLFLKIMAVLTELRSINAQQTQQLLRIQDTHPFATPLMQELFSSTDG

[15] = qHTS assay for small molecule activators of the human pregnane X receptor (PXR) signaling pathway (AID 720659; call rule not given here; note: 0% is about no effect)
[16] = target: Glucocorticoid receptor (Homo sapiens) (UniProt P04150); test: qHTS assay for small molecule antagonists of glucocorticoid receptor signaling (AID 588533; active = well fitted inhibition curve with a large enough effect in the signal ratio, with a control signal flat, not every such curve was filed as active; the % refers to the signal ratio;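 note: cells stimulated with 2 nM dexamethasone as agonist; % is set by controls: 0 for no effect and ±100 for the full control effect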)
How it was run: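 Antagonist-mode qHTS: compound titrations added to GRE-bla HeLa cells, then dexamethasone 2 nM final; 18 h, 37 C. CCF4 FRET fluorescence normalized to dexamethasone and DMSO; IC50 from Hill fit.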

[17] = qHTS assay for small molecule antagonists of peroxisome proliferator-activated receptor delta signaling (AID 588535); conditions: HEK293T PPARd-UAS-bla, beta-lactamase FRET ratio, 18 h; 460 nm channel;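 note: cells co-treated with a PPAR-delta agonist as stimulator during compound exposure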
How it was run: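 Inhibition of PPAR-delta response element-driven beta-lactamase expression is measured in HEK293T cells exposed to a compound titration series for 18 hrs at 37 C. Half-maximal inhibition comes from Hill equation fitting.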

[18] = target: Peroxisome proliferator-activated receptor gamma (Homo sapiens) (UniProt P37231); test: qHTS assay for small molecule agonists of peroxisome proliferator-activated receptor gamma signaling (AID 588536; active = well fitted curve in the direction sought with a large enough effect in the signal ratio, with a control signal flat, not every such curve was filed as active; the % refers to the signal ratio;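 note: 0% = DMSO basal wells and 100% = rosiglitazone at 2 µM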)
Sequence of Peroxisome proliferator-activated receptor gamma (Homo sapiens) (P37231 whole entry, looked up): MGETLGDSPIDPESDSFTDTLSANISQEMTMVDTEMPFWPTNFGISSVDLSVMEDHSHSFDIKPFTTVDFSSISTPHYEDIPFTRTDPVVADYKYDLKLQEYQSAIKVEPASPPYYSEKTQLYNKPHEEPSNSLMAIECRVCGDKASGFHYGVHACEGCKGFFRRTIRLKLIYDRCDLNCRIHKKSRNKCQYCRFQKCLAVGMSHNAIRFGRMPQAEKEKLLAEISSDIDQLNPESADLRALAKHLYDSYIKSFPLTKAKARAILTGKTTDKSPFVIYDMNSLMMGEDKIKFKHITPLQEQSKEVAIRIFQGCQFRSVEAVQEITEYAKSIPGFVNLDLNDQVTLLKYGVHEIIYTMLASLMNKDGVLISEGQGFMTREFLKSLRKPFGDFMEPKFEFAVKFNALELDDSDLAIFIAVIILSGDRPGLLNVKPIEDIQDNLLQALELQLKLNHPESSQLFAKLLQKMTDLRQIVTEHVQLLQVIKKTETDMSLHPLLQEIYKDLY
How it was run: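 Beta-lactamase reporter read-out: CCF4 fluorescence (ex 405, em 460/530 nm) after 2 h at RT. HEK293 GeneBLAzer cells were treated for 16 h at 37 C. Hill fits gave EC50 and efficacy versus 2 uM rosiglitazone (100%) and DMSO (0%).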

[19] = target: Vitamin D3 receptor (Homo sapiens) (UniProt P11473); test: qHTS assay for small molecule agonists of vitamin D receptor signaling (AID 588543);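 note: 0% = DMSO basal and 100% = reference agonist control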
Sequence of Vitamin D3 receptor (Homo sapiens) (P11473 whole entry, looked up): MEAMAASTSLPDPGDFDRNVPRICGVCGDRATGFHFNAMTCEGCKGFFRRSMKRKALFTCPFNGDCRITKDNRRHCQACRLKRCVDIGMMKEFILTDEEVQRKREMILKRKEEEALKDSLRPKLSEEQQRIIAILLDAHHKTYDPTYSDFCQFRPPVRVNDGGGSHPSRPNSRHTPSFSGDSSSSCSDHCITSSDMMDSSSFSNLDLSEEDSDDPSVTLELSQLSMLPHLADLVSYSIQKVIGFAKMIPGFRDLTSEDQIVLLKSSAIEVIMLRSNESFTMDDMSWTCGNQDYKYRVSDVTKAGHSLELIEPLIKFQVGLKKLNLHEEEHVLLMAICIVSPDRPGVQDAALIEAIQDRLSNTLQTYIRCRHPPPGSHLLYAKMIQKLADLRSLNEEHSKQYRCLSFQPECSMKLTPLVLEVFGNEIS
How it was run: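 GeneBLAzer VDR-UAS-bla HEK293T cells in 2% charcoal-stripped FBS medium were dosed with compound titrations for 16 h at 37 °C; CCF4 β-lactamase readout (405 nm ex, 460/530 nm em). EC50 and efficacy from Hill fits, normalized to 50 nM calcitriol (100%) and DMSO (0%).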

[20] = qHTS assay for small molecule agonists of retinoid X receptor alpha signaling (AID 588544); conditions: HEK293T RXRa-UAS-bla, beta-lactamase reporter, 18 h; 530 nm emission; note: potency is the fitted concentration of half-maximal effect;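 for activation: 0% = DMSO basal wells and 100% = reference agonist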
[21] = target: Retinoic acid receptor RXR-alpha (Homo sapiens) (UniProt P19793); test: as above
Sequence of Retinoic acid receptor RXR-alpha (Homo sapiens) (P19793 whole entry, looked up): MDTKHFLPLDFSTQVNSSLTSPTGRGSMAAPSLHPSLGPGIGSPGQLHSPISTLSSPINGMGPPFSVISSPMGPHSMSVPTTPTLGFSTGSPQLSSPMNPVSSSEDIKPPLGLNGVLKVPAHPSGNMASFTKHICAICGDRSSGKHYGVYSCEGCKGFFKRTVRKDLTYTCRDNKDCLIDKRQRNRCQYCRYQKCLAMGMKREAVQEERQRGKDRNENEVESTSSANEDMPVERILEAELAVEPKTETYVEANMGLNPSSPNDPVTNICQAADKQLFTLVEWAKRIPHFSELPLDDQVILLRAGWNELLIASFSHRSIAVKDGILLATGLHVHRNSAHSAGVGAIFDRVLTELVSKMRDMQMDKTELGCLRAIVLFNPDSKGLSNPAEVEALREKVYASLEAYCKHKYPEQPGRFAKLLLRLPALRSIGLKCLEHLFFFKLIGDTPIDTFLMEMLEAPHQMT

[22] = target: Thyroid hormone receptor beta (Homo sapiens) (UniProt P10828); test: qHTS assay for small molecule agonists of thyroid hormone receptor beta signaling (AID 588545)
How it was run: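 Cells (2500/well) were seeded, incubated 4 hrs at 37 C, dosed with a compound series, incubated 18 hrs, loaded with CCF4 dye for 2 hrs at RT, then read for fluorescence. Data were scaled between DMSO (0%) and 10 nM T3 (100%).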

[23] = qHTS assay for small molecule antagonists of retinoid X receptor alpha signaling (AID 588546; active = well fitted inhibition curve with a large enough effect in the signal ratio, with a control signal flat, not every such curve was filed as active; the % refers to the signal ratio;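 note: cells stimulated with 9-cis-retinoic acid as agonist; % is set by controls: 0 for no effect and ±100 for the full control effect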); conditions: HEK293T RXRa-UAS-bla, beta-lactamase ratio, antagonist mode; measured here: W530 green channel, cytotoxicity proxy
How it was run: (§1)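 Beta-lactamase reporter inhibition, read as CCF4 fluorescence ratio (ex 405, em 460/530 nm) after 2 h at RT. HEK293T UAS-bla cells, 2500/well, were stimulated with 9-cis-RA at 500 or 100 nM final alongside test compound for 18 h at 37 C.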

[24] = target: Retinoic acid receptor RXR-alpha (Homo sapiens) (UniProt P19793); test: as above; conditions: HEK293T RXRa-UAS-bla, beta-lactamase ratio, antagonist mode
How it was run: as §1

NC(=S)NNC(N)=S
inactive: activation [1] 0.327% and 1.24% | outcome [2]

Nc1cc(Cl)c([N+](=O)[O-])cc1O
inactive: activation [1] -1.43% | outcome [2]

Oc1cccc(Nc2ccccc2)c1
inactive: activation [1] 0.64% | outcome [2]

COc1ccc([N+](=O)[O-])cc1N
inactive: activation [1] 0.186% and -0.616% | outcome [2]

CC[C@H]1CCCC(O[C@H]2CC[C@H](N(C)C)[C@@H](C)O2)[C@@H](C)C(=O)C2=C[C@@H]3[C@@H](C=C[C@@H]4C[C@@H](O[C@@H]5O[C@@H](C)[C@H](OC)[C@@H](OC)[C@H]5OC)C[C@@H]34)[C@@H]2CC(=O)O1 (some centres undefined)
active: Potency [5] 48.6 µM
inactive: activation [1] 3.6% | activation [3] -4.34% | activity change % (negative = inhibition) [4] -5.92% | activation [6] -4.77% | activation [7] -0.423% | activation [8] -0.354% | max response [9] -2.17% | Potency [10] | max response [11] 3.99% | max response [12] -1.89% | Potency [13] | max response [14] -7.6% | outcome [15]

CC(C)Cc1nccs1
inactive: activation [1] -0.154% | outcome [2]

CCOC(=O)C(Cl)Cc1cc(-n2nc(C)n(C(F)F)c2=O)c(F)cc1Cl (centres undefined)
14.3%: max response [20]
64.4%: max response [17]
active: Potency [5] 54.5 µM
inactive: activation [1] 1.1% | Potency [16] | outcome [2] | Potency [18] | outcome [19] | Potency [21] | Potency [22] | max response [24] -48.3% | activity change % (negative = inhibition) [4] 18.6% | activation [6] 1.44% | activation [7] -0.796% | activation [8] 1.53% | max response [9] 11% | Potency [10] | max response [11] -4.81% | max response [12] -19.9% | Potency [13] | max response [14] -2.22% | outcome [15]
13.3%: max response [23]

Oc1c(Cl)cc(Cl)c(Cl)c1Cl
inactive: activation [1] -1.79% and -2.07% | outcome [2]

Cc1cc(C(C)(C)CC(C)(C)C)ccc1OCCOCC[N+](C)(C)Cc1ccccc1
inactive: activation [1] -0.746% | outcome [2]

CC(C)=CCl
inactive: activation [1] -3.14% | outcome [2]

CCC[CH2][Sn]([Cl])([CH2]CCC)[CH2]CCC
active: Potency [21] 0.398 µM | Potency [5] 24.3 µM | Potency [12] 50.1 µM
-0.857%: max response [20]
inactive: activation [1] 7.19% | activation [3] -5.41% | activation [8] 8.68% | max response [9] 2.3%

Nc1cccc([N+](=O)[O-])c1
inactive: activation [1] -0.749% | outcome [2]

CCCCC(C=O)CC (centres undefined)
inactive: activation [1] -2.35% | outcome [2]

CN(C)CCCNCCCN
inactive: activation [1] 2.54% | outcome [2]

C=CC(=O)NC(C)C
inactive: activation [1] -0.191% | outcome [2]

Source: PubChem BioAssay (NCATS)
